The source made the active and inactive calls. Rule for the calls: active = hit-call score of the fitted dose curve at least 0.9, where 1 is the maximum; inactive = score below 0.9.

Details in all cases: mRNA level, 48 h; actives raise or lower the signal
Read-out in assay [1]: Glutathione S-transferase M3 (GSTM3), GSTM3 (gene 2947)
The experiment in a line: LTEA_HepaRG_GSTM3: Life Technologies and Expression Analysis (LTEA) Assay for Glutathione S-transferase M3 (GSTM3) using HepaRG (AID 2283501). The procedure, abridged: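 Expression of GSTM3 is determined by qRT-PCR in human liver HepaRG cells treated 48 h with an 8-point half-log range from 100 uM in 0.5% DMSO.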

Read-out in assay [2]: Heat shock 70 kDa protein 1 (HSPA1A), gene 3303
The experiment in a line: LTEA_HepaRG_HSPA1A: Life Technologies and Expression Analysis (LTEA) Assay for Heat shock 70 kDa protein 1 (HSPA1A) using HepaRG (AID 2283502). The procedure, abridged:
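Cells were plated and cultured for 48 h, then switched to serum-free induction medium. Chemicals were added at eight half-log concentrations up to 100 uM for 48 h. RNA was then isolated and HSPA1A measured by qRT-PCR with bidirectional curve fitting against DMSO.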

Read-out in assay [3]: Hypoxia-inducible factor 1-alpha (Homo sapiens) (UniProt Q16665)
Briefly: LTEA_HepaRG_HIF1A: Life Technologies and Expression Analysis (LTEA) Assay for Hypoxia-inducible factor 1 (HIF1A) Trancription factor using HepaRG (AID 2283503). An outline of the steps: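 HIF1A transcript level read by qRT-PCR (ACTB, GAPDH, POLR2A normalization) after 48 h chemical exposure of HepaRG cultures. Eight half-log concentrations, top 100 uM, 0.5% DMSO vehicle, duplicates; bidirectional curve fit against DMSO baseline.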

Read-out in assay [4]: 3-Hydroxy-3-Methylglutaryl-CoA Synthase 2 (HMGCS2), HMGCS2 (gene 3158)
Briefly: LTEA_HepaRG_HMGCS2: Life Technologies and Expression Analysis (LTEA) Assay for 3-Hydroxy-3-Methylglutaryl-CoA Synthase 2 (HMGCS2) using HepaRG (AID 2283504). An outline of the steps: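 This steatosis marker was read as HMGCS2 mRNA change in HepaRG cells treated 48 h with up to 100 uM chemical. Normalisation used housekeeping genes; activity in either direction was fitted relative to 0.5% DMSO vehicle.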

Read-out in the next assay: HGF (gene 3082)
The experiment in a line: LTEA_HepaRG_HGF: Life Technologies and Expression Analysis (LTEA) Assay for Hepatocyte Growth Facto (HGF) using HepaRG (AID 2283505). The procedure, abridged:
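Using HepaRG monolayers kept in 0.5% DMSO, chemicals were tested in duplicate over eight half-log concentrations from 100 uM for 48 h. Endpoint: HGF mRNA change relative to DMSO, normalized to ACTB/GAPDH/POLR2A.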

Read-out in assay [5]: Insulin Like Growth Factor 1 (IGF1), IGF1 (gene 3479)
Briefly: LTEA_HepaRG_IGF1: Life Technologies and Expression Analysis (LTEA) Assay for Insulin Like Growth Factor 1 (IGF1) using HepaRG (AID 2283506). An outline of the steps:
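Cells are thawed, plated and cultured 48 h, then exposed in duplicate to chemical (highest 100 uM, half-log steps, 0.5% DMSO) for another 48 h. Total RNA is analysed by Fluidigm qRT-PCR for IGF1 expression relative to vehicle.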

Read-out in assay [6]: Intercellular Adhesion Molecule 1 (ICAM1), ICAM1 (gene 3383)
The experiment in a line: LTEA_HepaRG_ICAM1: Life Technologies and Expression Analysis (LTEA) Assay for Intercellular Adhesion Molecule 1 (ICAM1) using HepaRG (AID 2283507). The procedure, abridged: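 Using the human liver line HepaRG, compounds are tested in duplicate over 48 h at concentrations up to 100 uM. Expression is determined by TaqMan qRT-PCR, normalized to endogenous controls, and analysed relative to 0.5% DMSO vehicle.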

Read-out in assay [7]: Insulin-like growth factor-binding protein 1 (IGFBP1), IGFBP1 (gene 3484)
Briefly: LTEA_HepaRG_IGFBP1: Life Technologies and Expression Analysis (LTEA) Assay for Insulin-like growth factor-binding protein 1 (IGFBP1) using HepaRG (AID 2283508). An outline of the steps:
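HepaRG, 48 h, 8 conc. (max 100 uM, half-log), duplicates, 0.5% DMSO. Readout: TaqMan qRT-PCR, ACTB/GAPDH/POLR2A normalisation. Fit: bidirectional vs DMSO.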

Read-out in assay [8]: Interleukin 6 (IL6), IL6 (gene 3569)
Briefly: LTEA_HepaRG_IL6: Life Technologies and Expression Analysis (LTEA) Assay for Interleukin 6 (IL6) using HepaRG (AID 2283509). An outline of the steps: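 Changes in IL6 mRNA, up or down relative to 0.5% DMSO controls, were derived from concentration-response curves in human HepaRG cells treated for 48 h at up to 100 uM, with ACTB, GAPDH and POLR2A as normalizers.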

Read-out in assay [9]: Interleukin 6 Receptor (IL6R), IL6R (gene 3570)
The experiment in a line: LTEA_HepaRG_IL6R: Life Technologies and Expression Analysis (LTEA) Assay for Interleukin 6 Receptor (IL6R) using HepaRG (AID 2283510). The procedure, abridged: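 Cells were thawed, plated and cultured 48 h, then medium was changed to serum-free induction medium. Chemicals were added in duplicate (100 uM top, half-log steps, 0.5% DMSO) for 48 h. Lysates were analyzed by qRT-PCR for IL6R expression.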

Read-out in assay [10]: Potassium channel subfamily K member 1 (KCNK1), KCNK1 (gene 3775)
Briefly: LTEA_HepaRG_KCNK1: Life Technologies and Expression Analysis (LTEA) Assay for Potassium channel subfamily K member 1 (KCNK1) using HepaRG (AID 2283511). The procedure, abridged: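 Human HepaRG cultures receive test chemicals for 48 h in 0.5% DMSO, top concentration 100 uM with half-log dilutions. Induction or suppression of KCNK1 mRNA relative to DMSO is derived by bidirectional fitting of qRT-PCR data.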

Read-out in assay [11]: Keratin 19 (KRT19), KRT19 (gene 3880)
The experiment in a line: LTEA_HepaRG_KRT19: Life Technologies and Expression Analysis (LTEA) Assay for Keratin 19 (KRT19) using HepaRG (AID 2283512). An outline of the steps: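 Readout is qRT-PCR of KRT19 mRNA, normalized to ACTB, GAPDH and POLR2A, from HepaRG cells treated 48 h with eight-point half-log dilutions topping at 100 uM. Activity in either direction is scored relative to 0.5% DMSO vehicle.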

Read-out in assay [12]: JUN Transcription Factor, JUN (gene 3725)
Briefly: LTEA_HepaRG_JUN: Life Technologies and Expression Analysis (LTEA) Assay for JUN Transcription Factor using HepaRG (AID 2283513). An outline of the steps:
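Read-out is JUN transcript level by TaqMan qRT-PCR, normalized to ACTB, GAPDH and POLR2A, after 48 h chemical treatment of HepaRG cells. Concentration-response spanned eight half-log points up to 100 uM in 0.5% DMSO.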

Read-out in assay [13]: Lipase C (LIPC), LIPC (gene 3990)
The experiment in a line: LTEA_HepaRG_LIPC: Life Technologies and Expression Analysis (LTEA) Assay for Lipase C (LIPC) using HepaRG (AID 2283514). An outline of the steps: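 In this multiplexed gene-expression screen, human HepaRG cultures received test chemicals for 48 h across eight concentrations with 100 uM highest, in duplicate. Values reflect LIPC mRNA induction or suppression versus DMSO vehicle, from normalized qRT-PCR.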

Read-out in assay [14]: Lipoprotein lipase (LPL), LPL (gene 4023)
The experiment in a line: LTEA_HepaRG_LPL: Life Technologies and Expression Analysis (LTEA) Assay for Lipoprotein lipase (LPL) using HepaRG (AID 2283515). An outline of the steps: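 Concentration-response testing used half-log steps from 100 uM in 0.5% DMSO on human HepaRG cells, 48 h, duplicate wells. Phenobarbital 1 mM served as induction control; LPL mRNA was normalized to ACTB, GAPDH, POLR2A.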

Read-out in assay [15]: MicroRNA 122 (MIR122), gene 406906
The experiment in a line: LTEA_HepaRG_MIR122: Life Technologies and Expression Analysis (LTEA) Assay for MicroRNA 122 (MIR122) using HepaRG (AID 2283516). Note: the transcript read is the microRNA miR-122. An outline of the steps:
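Human liver HepaRG cultures receive test chemicals for 48 h at eight half-log concentrations from 100 uM. Expression is quantified by qRT-PCR with ACTB/GAPDH/POLR2A normalization and fitted bidirectionally against 0.5% DMSO.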

Read-out in assay [16]: matrix metalloproteinase-10 (MMP10), MMP10 (gene 4319)
The experiment in a line: LTEA_HepaRG_MMP10: Life Technologies and Expression Analysis (LTEA) Assay for matrix metalloproteinase-10 (MMP10) using HepaRG (AID 2283517). An outline of the steps:
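In differentiated HepaRG cultures kept in 0.5% DMSO, test chemicals act for 48 h over an eight-point range with a top dose of 100 uM. Expression is then quantified by TaqMan RT-PCR against ACTB, GAPDH and POLR2A.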

Read-out in the next assay: MYC, MYC (gene 4609)
Briefly: LTEA_HepaRG_MYC: Life Technologies and Expression Analysis (LTEA) Assay for MYC using HepaRG (AID 2283518). The procedure, abridged: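 Expression changes were scored by TaqMan qRT-PCR with ACTB, GAPDH and POLR2A normalization. Cultures in serum-free induction medium received duplicate 8-point concentration series, highest 100 uM, for 48 h; DMSO (0.5%) served as baseline.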

Read-out in assay [17]: Paternally Expressed 10 (PEG10), PEG10 (gene 23089)
The experiment in a line: LTEA_HepaRG_PEG10: Life Technologies and Expression Analysis (LTEA) Assay for Paternally Expressed 10 (PEG10) using HepaRG (AID 2283520).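 For AC50: differentiated HepaRG human liver cells in serum-free induction medium with 0.5% DMSO; PEG10 transcript by qRT-PCR normalised to ACTB GAPDH and POLR2A.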 The procedure, abridged:
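Human HepaRG cultures are dosed for 48 h across an eight-point half-log series starting at 100 uM, with 0.5% DMSO as vehicle and baseline. Gain or loss of PEG10 transcript is measured by qRT-PCR and fitted in both directions.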

Read-out in assay [18]: matrix metalloproteinase-3 (MMP3), MMP3 (gene 4314)
Briefly: LTEA_HepaRG_MMP3: Life Technologies and Expression Analysis (LTEA) Assay for matrix metalloproteinase-3 (MMP3) using HepaRG (AID 2283519). The procedure, abridged:
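Human liver HepaRG cultures received chemicals (top concentration 100 uM, 0.5% DMSO) for 48 h in duplicate. MMP3 mRNA induction or loss was then assessed via TaqMan qRT-PCR with housekeeping-gene normalisation.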

Hypoxia-inducible factor 1-alpha (Homo sapiens), sequence (Q16665 whole entry, looked up): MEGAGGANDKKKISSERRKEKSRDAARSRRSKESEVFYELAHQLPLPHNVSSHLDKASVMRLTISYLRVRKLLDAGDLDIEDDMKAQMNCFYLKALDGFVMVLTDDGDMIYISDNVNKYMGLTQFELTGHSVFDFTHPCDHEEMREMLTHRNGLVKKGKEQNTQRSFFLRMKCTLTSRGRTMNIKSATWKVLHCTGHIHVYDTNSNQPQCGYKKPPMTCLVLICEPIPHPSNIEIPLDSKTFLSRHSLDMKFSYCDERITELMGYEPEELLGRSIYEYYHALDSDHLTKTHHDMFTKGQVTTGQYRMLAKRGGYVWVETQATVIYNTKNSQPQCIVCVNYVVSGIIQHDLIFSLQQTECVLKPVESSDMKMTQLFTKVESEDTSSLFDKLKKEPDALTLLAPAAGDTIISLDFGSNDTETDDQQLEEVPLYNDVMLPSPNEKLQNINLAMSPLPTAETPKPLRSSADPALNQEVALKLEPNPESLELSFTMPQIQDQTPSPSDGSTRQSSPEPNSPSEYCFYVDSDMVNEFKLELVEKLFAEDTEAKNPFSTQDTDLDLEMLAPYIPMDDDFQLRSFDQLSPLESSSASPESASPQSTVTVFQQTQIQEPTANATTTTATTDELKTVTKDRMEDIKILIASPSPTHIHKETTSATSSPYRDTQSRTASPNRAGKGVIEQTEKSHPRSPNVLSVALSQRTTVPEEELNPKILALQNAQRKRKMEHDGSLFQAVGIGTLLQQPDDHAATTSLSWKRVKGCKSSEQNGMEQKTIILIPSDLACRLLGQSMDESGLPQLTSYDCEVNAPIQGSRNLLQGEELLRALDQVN

With `OCCCBr`, the result (in assay [1]; in [2]; in assay [3]; in [4]; in the assay with HGF (gene 3082); in assay [5]) was inactive. Besides, the molecule was classed as inactive in assay [6], in assay [7], in [8], in assay [9], in assay [10] and in [11]. For the same molecule, the outcome was “inactive” in [12]; “inactive” in assay [13]; “inactive” in assay [14]; “inactive” in assay [15]; “inactive” in assay [16]; “inactive” with MYC, MYC (gene 4609). Besides, the outcome in assay [17] was inactive.

As usually defined, the AC50 is the midpoint of the concentration-response curve, whichever way the signal moves. For the molecule `Cc1cc(N=Nc2ccccc2C)ccc1N`, the AC50 is 1.48 µM (active) in assay [1]; 3.55 µM (active) in assay [2]; 7.09 µM (active) in assay [3]; 12.8 µM (active) in [4]; 4.25 µM (active) in assay [5]; 9.92 µM (active) in [7]. For the same molecule, the AC50 is 17.2 µM (active) in [11]; 3.22 µM (active) in assay [13]; 4.4 µM (active) in assay [14]; 3.67 µM (active) in assay [15]; 5.49 µM (active) with MYC, MYC (gene 4609); 12.2 µM (active) in assay [18]. In addition, the AC50 in assay [17] was 4.04 µM (active). Also, the molecule was called inactive (with HGF (gene 3082); in [6]; in assay [8]; in assay [10]; in assay [12]; in [16]).

As to `CCN(CC)N=O`, the result (in assay [1]; in [2]; in assay [3]; in assay [4]; with HGF (gene 3082); in [5]) was inactive. The outcome in assay [6], in [7], in assay [8], in assay [9], in assay [10] and in assay [11] was inactive. Also, the outcome in assay [12] is “inactive”; in assay [13] it was “inactive”; in assay [14], “inactive”; in assay [15], “inactive”; in assay [16] it was “inactive”; with MYC, MYC (gene 4609), “inactive”. In addition, the outcome in [17] was inactive.

As for `Clc1ccc(Cl)c(Cl)c1`, the molecule was classed as inactive (in assay [1]; in [2]; in assay [3]; in the assay with HGF (gene 3082); in assay [5]; in assay [6]). Besides, the result in assay [7], in [9], in assay [10], in assay [11], in assay [12] and in [13] was inactive. The outcome is “inactive” in [15]; “inactive” in [16]; “inactive” in the assay with MYC, MYC (gene 4609). The AC50 in assay [4], in assay [14] and in assay [17] was 50 µM (active) each time.

(Values after PubChem BioAssay (EPA / NIEHS).)
